Measured values reported in PubChem BioAssay (NCI).
Compounds without any hit were thinned out: in the full panel of roughly 79,000, 15% have a hit. Activity calls are given as the source filed them. Rule as the data show it: active = growth inhibition above about 70%; inactive = the rest. Where a SMILES comes first, the peptide text is derived from it. [ ]: non-standard residue; d: D form. The star is where a group is joined. ξ: configuration not given here. NMeF = CN[C@@H](Cc1ccccc1)C(=O)O; NMeV = CN[C@H](C(=O)O)C(C)C; ξNMeN = CNC(CC(N)=O)C(=O)O; NMeA = CN[C@@H](C)C(=O)O; ξNMeV = CNC(C(=O)O)C(C)C; Boc = CC(C)(C)OC(=O)*

Assays:
[1] = NCI Yeast Anticancer Drug Screen. Data for the rad50 strain (AID 155);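 also: 0% = growth of vehicle-only cultures of the same strain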; settings: S. cerevisiae rad50 strain growth inhibition; at 50.0 µM; hits give high values
How it was run: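 Cells are treated with compound, grown, and their growth is then scored against vehicle-only cultures of the same repair-deficient yeast strain.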

[2] = NCI Yeast Anticancer Drug Screen. Data for the mec2-1 strain (AID 157); settings: S. cerevisiae mec2-1 strain, at 50.0 µM, hits give high values
How it was run: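 Growth inhibition is read against vehicle-treated controls after compound exposure of the mec2-1 yeast strain, which is defective in DNA damage repair or cell cycle control.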

[3] = NCI Yeast Anticancer Drug Screen. Data for the sgs1 mgt1 strain (AID 161);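 also: 0% = growth of cultures given vehicle only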; settings: S. cerevisiae sgs1 mgt1 strain, at 50.0 µM, hits give high values
How it was run: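 Yeast cells carrying a defined DNA-repair defect were exposed to test compounds. Growth inhibition was measured relative to vehicle-treated controls.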

[4] = NCI Yeast Anticancer Drug Screen. Data for the cln2 rad14 strain (AID 165);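 also: 0% = growth equal to vehicle treated cultures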; settings: S. cerevisiae cln2 rad14 strain, at 50.0 µM, hits give high values
How it was run: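 Growth inhibition, relative to vehicle-treated controls, is the read-out. The test organism is a yeast strain with defined genetic alterations, cln2 rad14.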

[5] = NCI Yeast Anticancer Drug Screen. Data for the bub3 strain (AID 167); settings: S. cerevisiae bub3 mutant strain, at 50.0 µM, hits give high values
How it was run: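 Part of a panel of yeast mutants defective in DNA damage repair or cell cycle regulation. Each strain is grown with compound, and inhibition is calculated relative to solvent-treated cultures.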

[6] = NCI Yeast Anticancer Drug Screen. Data for the mlh1 rad18 strain (AID 175); settings: S. cerevisiae mlh1 rad18 strain growth inhibition; at 50.0 µM; hits give high values
How it was run: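 Cells of a genetically altered yeast strain, deficient in DNA damage repair, were treated with compound. Their growth was then compared with that of vehicle-treated cultures to give inhibition.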

Measured: growth inhibition

CC1C2(C)OCC(C#N)(C(=N)O2)C1(C#N)C#N (stereo unspecified)
inactive: [1] 21.2% | [2] 12.2% | [3] -44.5% | [4] -18.3% | [5] -40% | [6] 3.65%

CCOC(=O)c1nc2c([nH]1)c(=O)n(C)c(=O)n2C
inactive: [1] 28.8% | [2] 10.7% | [3] 2.3% | [4] 30.1% | [5] 9.8% | [6] 1.4%

CC(=O)c1cc(C(C)(C)C)ccc1O
inactive: [1] 17.8% | [2] 4.8% | [3] 7.8% | [4] 9.65% | [5] 26.1% | [6] 12.8%

CCOC(=O)/C=C/c1ccc(F)cc1
inactive: [1] 27.6% | [2] 2% | [3] 18.1% | [4] 11.2% | [5] 20.8% | [6] 10.9%

FC12CCC(F)(CC1)CC2
inactive: [1] -7.85% | [2] 20.1% | [3] -7.5% | [4] -13.9% | [5] 7.6% | [6] -2.55%

COc1ccc(CCNC(=O)CC2CCN(C)CC2)cc1OC
inactive: [1] -1.05% | [2] -6.7% | [3] 10.2% | [4] -7.4% | [5] 15.2% | [6] -3.75%

CC(C)[C@@H]1C=C(c2ccccc2)c2ccccc2C1C(C#N)(C#N)C(C)C (stereo partly specified)
inactive: [1] -30.2% | [2] -33.5% | [3] -10.3% | [4] -8.4% | [5] -12.9% | [6] -14.1%

C[Si](C)(C)/C(=N/Nc1ccc([N+](=O)[O-])cc1[N+](=O)[O-])c1ccccc1
inactive: [1] -13.2% | [2] 9.9% | [3] -12.9% | [4] -13.6% | [5] -7.9% | [6] -7.15%

O=[N+]([O-])c1cn(CCNc2c3ccccc3nc3ccccc23)cn1
inactive: [1] 17.4% | [2] -5.35% | [3] 20.4% | [4] 10.6% | [5] -3.85% | [6] 16.8%

O=C(/C=C(\c1ccccc1)C1C2C=CC(C2)C1c1ccccc1)c1ccccc1 (stereo unspecified)
active: [3] 91.7% | [5] 75.2% | [6] 88.8%
inactive: [1] 61.6% | [2] 64.2% | [4] 49%

NC(=S)c1cccc(C(N)=S)n1
inactive: [1] 18.7% | [2] 19.9% | [3] 23.9% | [4] -27.9% | [5] 22.6% | [6] 26.6%

COC(=O)c1cc(=O)[nH]c2c1c(=O)[nH]c(=O)n2C
inactive: [1] 5.7% | [2] 9% | [3] -4.7% | [4] -39.2% | [5] 7.1% | [6] 21.4%

O=c1[nH]c2nc3ccccc3c(=O)n2/c1=C/c1cccs1
inactive: [1] 28.9% | [2] 2.2% | [3] 4.4% | [4] 20.6% | [5] 14.3% | [6] -15.8%

Cc1cccc(I)c1
inactive: [1] -21.4% | [2] -24.4% | [3] -4.95% | [4] -2.1% | [5] -2.55% | [6] 17.2%

COc1ccc(C)cc1NS(=O)(=O)c1ccccc1
inactive: [1] -7.45% | [2] -33.4% | [3] -8.2% | [4] -12.5% | [5] -9.65% | [6] 10.4%

Cn1c2c(cc(-c3ccccc3)c1=O)COc1ccccc1-2
inactive: [1] 31.1% | [2] -13.9% | [3] 26.2% | [4] 2.45% | [5] 23.7% | [6] 24.1%

CC(=O)Oc1cc(C)c(OC(C)=O)cc1C
inactive: [1] -11.3% | [2] -14.3% | [3] 3.1% | [4] -1.85% | [5] 16.9% | [6] 14.3%

O=C(Cc1ccccc1CCO)NCCc1ccccc1
inactive: [1] 5.35% | [2] 1.55% | [3] -32.9% | [4] 24.8% | [5] -21.8% | [6] -14.9%

COc1ccc(C2=Nn3c(nc4sc(C)c(C)c4c3=O)SC2)cc1
inactive: [1] 2.45% | [2] -8.15% | [3] -3.7% | [4] 19.1% | [5] 2.95% | [6] -14.3%

O=C(Nc1ccccc1Cl)Oc1ccc(Cl)cc1Cc1ccccc1
active: [1] 99.7% | [2] 99.7% | [3] 99.7% | [4] 99.7% | [5] 99.7% | [6] 99.7%

C/C(=N\N=C(N)N)c1sc(-c2nc(C)c(/C(C)=N/N=C(N)N)s2)nc1C
inactive: [1] 4.35% | [2] -11.2% | [3] -13.3% | [4] 26.4% | [5] 6.85% | [6] 19.6%

COC(=O)c1ccc(Cl)cc1
inactive: [1] 19.4% | [2] -3.2% | [3] -8.8% | [4] 14.3% | [5] 14.5% | [6] 2.45%

OCC1C2C=CC(C3C=CC32)C1CO (stereo unspecified)
inactive: [1] 8.4% | [2] -9.8% | [3] -5.7% | [4] -89.7% | [5] -1.6% | [6] 4.25%

Cc1cc(C)c(Br)c(C)c1C
inactive: [1] -17.4% | [2] 4.15% | [3] -9.95% | [4] -53.4% | [5] 8.5% | [6] -22.7%

COC(=O)C1=C(C)NC(C)=C(C(=O)OC)C1c1cc2ccccc2n2nnnc12
inactive: [1] 26.7% | [2] 11.1% | [3] 31.2% | [4] -1.75% | [5] 7.5% | [6] 47.4%

O=C1OC(=O)C2=C1CCC2
inactive: [1] -5% | [2] -14.1% | [3] -20.4% | [4] 13.3% | [5] 3.85% | [6] -12.4%

CC(C)(C)OC(=O)CC(c1ccccc1)c1ccccc1
inactive: [1] -11.5% | [2] -9.4% | [3] -8.7% | [4] -41.5% | [5] 49.1% | [6] -21.9%

Nc1cnc2ccccc2c1
inactive: [1] 10.2% | [2] 1.25% | [3] -8.45% | [4] -46.5% | [5] 11.8% | [6] -4.1%

COc1ccc(-c2c(C(C)=O)c(-c3ccccc3)n(C3OC(CO)C(O)C(O)C3O)c(=S)c2C#N)cc1 (stereo unspecified)
inactive: [1] -17.7% | [2] -3.7% | [3] 6.6% | [4] 3.95% | [5] 1.3% | [6] 6.2%

O=C(O)CCNc1ccccc1C(=O)O
inactive: [1] -8.4% | [2] -15.2% | [3] -13.9% | [4] -9.6% | [5] -40.8% | [6] -0.25%

COc1ccc(O)c(C(=O)O)c1
inactive: [1] -20.2% | [2] -12.3% | [3] -7.55% | [4] 12.6% | [5] -3.35% | [6] 2.15%

CCC(CCCN)Nc1cc(OC)cc2c(C)ccnc12 (stereo unspecified)
inactive: [1] -53.9% | [2] -3.1% | [3] 1.75% | [4] -4.5% | [5] 21.2% | [6] -21.2%

COC(=O)[C@H](C)N(C)C(=O)C(CC(N)=O)N(C)C(=O)[C@H](Cc1ccccc1)N(C)C(=O)[C@@H]1CCCN1C(=O)[C@H](C(C)C)N(C)C(=O)C(C(C)C)N(C)C(=O)[C@@H](NC(=O)OC(C)(C)C)C(C)C (stereo partly specified) (Boc-V[ξNMeV][NMeV]P[NMeF][ξNMeN][NMeA]-OMe)
inactive: [1] -20.1% | [2] -16.6% | [3] -13.9% | [4] 8.9% | [5] 8.65% | [6] -5.4%

COc1ccc(CSC(=S)Nc2cc(C)c(C)cc2Br)cc1
active: [1] 96.3% | [2] 97.5% | [3] 97.7% | [4] 97.6% | [5] 96.8% | [6] 96.8%

c1cnc2[nH]cnc2n1
inactive: [1] 2.3% | [2] 0.6% | [3] -3.3% | [4] 5.75% | [5] 4.85% | [6] -10.1%

CCC(=O)COC(C)=O
inactive: [1] -3.75% | [2] -22% | [3] -6.05% | [4] -2.35% | [5] -3.75% | [6] 0.95%

Cc1cc(C)c2c(c1)CC(C)(C)C(=O)OC2=O
inactive: [1] -16.2% | [2] -23.9% | [3] -9.65% | [4] 2.4% | [5] -10.3% | [6] -11.2%

CN(C(=O)c1ccco1)C(=S)N1CCN(c2ccccc2)CC1
inactive: [1] -17% | [2] -1.95% | [3] -0.7% | [4] 10.2% | [5] 13.8% | [6] -13.3%

O=C(NC1CCCCC1)c1cccnc1
inactive: [1] -11.4% | [2] -2.2% | [3] -17.1% | [4] -10.9% | [5] -14.5% | [6] -13.5%

O=C(O)C(=N\Nc1ccccc1)/C(=N\Nc1ccccc1)C(=O)O
inactive: [1] 30.7% | [2] -6.25% | [3] 33.9% | [4] 21.8% | [5] 24.2% | [6] 7.3%

N#Cc1cccc(N2C(=O)c3c(c(-c4ccccc4)c(-c4ccc(Sc5ccc(-c6c(-c7ccccc7)c7c(c(-c8ccccc8)c6-c6ccccc6)C(=O)N(c6cccc(C#N)c6)C7=O)cc5)cc4)c(-c4ccccc4)c3-c3ccccc3)C2=O)c1
inactive: [1] -48.6% | [2] -44.2% | [3] -41% | [4] -14.8% | [5] -68.8% | [6] -60.8%
